Test results: PubChem BioAssay AID746 (The Scripps Research Institute Molecular Screening Center, 2007)
Hit rate of the full screen: of about 60,000 compounds, about 370 (0.62%) were called active. The sample as a whole holds a higher share of actives than the screen did. A number with no mark means an inactive call. Rule as the data show it: active = inhibition above about 17%; inactive = the rest.

biological target: Mitogen-activated protein kinase 10 (Homo sapiens) (UniProt P53779); assay: JNK3 kinase activity inhibitors, primary screen, biochemical, human, purified enzyme (AID 746); settings: HTS, at 8 µM, active compounds read high;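 also: 0% = DMSO and 100% = reference inhibitor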
Sequence (P53779 whole entry, looked up): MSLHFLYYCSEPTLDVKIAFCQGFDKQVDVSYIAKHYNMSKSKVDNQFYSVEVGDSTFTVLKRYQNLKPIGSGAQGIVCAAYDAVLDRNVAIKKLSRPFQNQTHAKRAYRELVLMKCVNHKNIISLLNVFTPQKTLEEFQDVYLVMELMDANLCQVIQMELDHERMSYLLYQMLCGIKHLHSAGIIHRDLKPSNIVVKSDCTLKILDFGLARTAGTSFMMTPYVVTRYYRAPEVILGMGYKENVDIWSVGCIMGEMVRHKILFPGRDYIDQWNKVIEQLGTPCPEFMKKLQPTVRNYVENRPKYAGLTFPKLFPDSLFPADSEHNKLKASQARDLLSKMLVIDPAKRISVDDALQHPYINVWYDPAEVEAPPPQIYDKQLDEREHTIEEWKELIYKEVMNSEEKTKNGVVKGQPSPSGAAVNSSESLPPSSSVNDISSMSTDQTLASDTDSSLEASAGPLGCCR

| Compound | inhibition |
| --- | --- |
| O=C(COc1ncnc2ccccc12)NC(=O)NCc1ccccc1 | 1.94% |
| COC(=O)c1c(NC(=O)CCN2CCOCC2)sc2c1CCCC2 | -3.4% |
| CC(=NCc1ccco1)C1=C(O)c2ccccc2C1=O | 32.9% (active) |
| CCOc1ccc(C(=O)Nc2ccncc2)cc1 | 0.07% |
| CCOC(=O)c1cccc(NC(=O)CCc2c(C)nc3ncnn3c2C)c1 | 4.2% |
| COc1ccc(C)c2sc(=NC(=O)c3ccc(C#N)cc3)n(C)c12 | 1.99% |
| CCCN1Cc2cccc(C(=O)NCc3ccccc3)c2C1=O | 19.8% (active) |
| COC(=O)c1cccc(NC(=O)CN2CCC(NC(=O)c3cc(OC)c(OC)c(OC)c3)CC2)c1 | 79.2% (active) |
| CC(C)CC(=O)N=C1SC2CS(=O)(=O)CC2N1CCc1ccccc1 (configuration not stated) | -1.83% |
| Cc1ccnc(N2CCN(C(=O)CSc3nc4ccccc4nc3N3CCCCC3)CC2)c1 | 6.1% |
| Cc1ccc(Oc2ccc(N)cc2)cc1 | 6.53% |
| Cc1ccc2c(c1)C(O)(CC(=O)c1cccnc1)C(=O)N2 (configuration not stated) | 4.44% |
| COc1ccc(COC(=O)c2n[nH]c3ccccc23)cc1F | 54.8% (active) |
| CCOC(=O)C1CCN(C(=O)Nc2ccc(Cl)cc2)CC1 | 3.13% |
| COc1ccc(NC(C)=O)cc1NC(=O)CN1CCN(c2ccccn2)CC1 | 2.12% |
| CCCn1c(SCC(=O)Nc2c(C)cccc2C)nnc1C(C)C | -2.91% |
| Cc1cc(C(=O)N2CCN(c3ccccn3)CC2)c(C)o1 | 2.54% |
| COCCN1Cc2cccc(C(=O)Nc3ccccc3OC)c2C1=O | 2.47% |
| Cc1cccn2c(=O)c3cc(C(=O)N4COCC4(C)C)n(C)c3nc12 | 5.99% |
| O=C(O)Cc1ccc(NC(=O)C2CCCCC2C(=O)O)cc1 (configuration not stated) | 3.04% |
| Cc1cc(O)ccc1-c1cnc2ccccc2n1 | 25.6% (active) |
| C=CCNc1nnc(SCC(=O)N2CCCCC2)c2ccccc12 | -2.85% |
| CC(=NCc1ccc2c(c1)OCO2)C1=C(O)c2ccccc2C1=O | 12.4% |

| Compound | inhibition |
| --- | --- |
| Fc1c(F)c(C(F)(F)F)c(F)c(F)c1N1CCN(c2ccc3nnc(C(F)(F)F)n3n2)CC1 | -2.37% |
| Oc1ccc2nc(Cc3ccccc3)[nH]c2c1 | 5.45% |
| COc1cc(C(=O)Nc2nccs2)cc(OC)c1OC | 8.3% |
| COc1ccc2c(c1)C=CC1(O2)N(CCO)c2ccccc2C1(C)C (configuration not stated) | -1.22% |
| OCCCN1c2ccccc2Nc2nnc(-c3ccccc3)cc21 | 31.6% (active) |
| Cc1cc(C)n(C(=O)c2ccc(C)c(S(=O)(=O)N3CCOCC3)c2)n1 | 1.61% |
| CC(=O)c1sc2nc(SCC(=O)N3CCCCC3)[nH]c(=O)c2c1C | 19.7% (active) |
| Cc1cc(/C=N/n2cnnc2)c(C)n1-c1cccc(C(=O)O)c1 | 0.73% |
| CN(c1nc2ccccc2n2c(-c3ccco3)nnc12)S(=O)(=O)c1ccccc1 | -4.26% |
| O=C1c2ccccc2-c2ncnc3c(N4CCOCC4)cc(N4CCOCC4)c1c23 | -9.75% |
| COc1ccccc1C(=O)N1CCN=C1SCc1cccnc1 | -7.75% |
| COc1ccccc1-n1cnc2cc(NS(=O)(=O)c3ccccc3)ccc21 | 4.48% |
| CN(C)/C=C1/C(=O)Nc2ccccc21 | -8.06% |
| O=C(C1CCN(c2nnc(-n3cccc3)s2)CC1)N1CCc2ccccc2C1 | -2.74% |
| Cn1c(=O)[nH]c(=O)c2c1nc(N1CCN(CCO)CC1)n2CCSc1nc2ccccc2s1 | -3.17% |
| CCOC(=O)c1ccc(Nc2cc(C)nc3nc(C)nn23)cc1 | -10.1% |
| CCOC(=O)N1CCN(C(=O)CSc2ccc(Cl)cc2)CC1 | -3.08% |
| O=C(O)c1cccc2c1C(=O)N(C1CCCCC1)C2 | -0.07% |
| CN(C(=O)C1CCOC1)c1nnc(-c2cccnc2)s1 (configuration not stated) | -0.13% |
| CCOC(=O)N1CCN(S(=O)(=O)c2cc3c(cc2C)NC(=O)CO3)CC1 | 1.04% |
| O=C(CCN1C(=O)c2ccccc2C1=O)Nc1ccncc1 | 0.63% |
| CSc1nsc(SC)c1NC(=O)OC1CCCCC1 | -12% |
| Cc1noc(C)c1S(=O)(=O)N(CC(=O)Nc1ccc2c(c1)OCCO2)c1ccc(C(C)C)cc1 | 0.66% |

| Compound | inhibition |
| --- | --- |
| CCN1CCN(C(=O)CN(C)S(=O)(=O)c2ccc(OC)cc2)CC1 | -5.84% |
| Cc1cc(N2CCCC2)n2nc(C)c(-c3ccccc3)c2n1 | -0.31% |
| O=S(=O)(NCCOc1cccc2cccnc12)c1ccc(F)cc1 | -0.52% |
| COc1ccc(CCN(C)C(=O)C2CCCN(Cc3ccc(OC)c(OC)c3)C2)cc1OC (configuration not stated) | 4.04% |
| CS(=O)(=O)N1CCCC(C(=O)N2CCOCC2)C1 (configuration not stated) | 6.57% |
| O=C(CSc1nnc(-c2ccco2)o1)NCC(=O)c1ccccc1 | -0.03% |
| Cc1cc(C)c(S(=O)(=O)NCCCN2CCOCC2)cc1Br | -5.01% |
| C=CCN(c1ccc(C(N)=O)cc1)S(C)(=O)=O | 4.4% |
| O=C(C1CCC1)N1CCc2cc(S(=O)(=O)NCc3cccnc3)ccc21 | -6.87% |
| CCOC(=O)C1CCCN(C(=O)Cn2ncc3c(=O)oc4ccc(C)cc4c32)C1 (configuration not stated) | 0.71% |
| C=CCNC(=O)CSc1nc2sc(C)c(C)c2c(=O)[nH]1 | -0.43% |
| COc1ccc(Cn2cccc(NC(=O)Nc3ccc(C#N)cc3)c2=O)cc1 | 2.85% |
| CNC(=O)c1nnn(-c2ccccc2)c1C(=O)NC | -3.49% |
| CCOCCCNS(=O)(=O)Cc1ccccc1 | 1.76% |
| CCn1c(SCC(=O)c2ccc(Cl)s2)nnc1-c1cccs1 | -1.37% |
| Cc1ccsc1CNn1cnnc1SCc1ccccc1F | -1.56% |
| CCC(C)Sc1nnc(-c2c[nH]c3ccccc23)n1CCOC (configuration not stated) | -1.71% |
| Cc1cc(C(=O)O)c(S(C)(=O)=O)s1 | 0.82% |
| CC(=O)N1CCN(c2ccc(NCc3ccc(C(C)C)cc3)cc2)CC1 | -4.46% |
| O=C(COc1ccccc1)NCCc1nc2ccccc2[nH]1 | 5.21% |
| COc1ccccc1Cc1nc(-c2ccc(C)cc2)no1 | 4.84% |
